Bioassay records (PubChem)
Pf growth 96h: P. falciparum growth inhibition at 96 hours; P. falciparum luciferase reporter growth, 96 h; Potency, µM (series often up to 28.7 µM), most hits filed as inhibitors; 320,000 tested, 6.9% active
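Compounds incubated with erythrocytes infected by luciferase-expressing P. falciparum (2% hematocrit, 0.05% parasitemia final) for 96 hours, 37 C in 5% CO2. Growth inhibition scored as decreased luciferase luminescence.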
Pf growth 48h: inhibits P. falciparum growth in the first generation, 48 h; Potency, µM (top dose mostly 28.7 µM), usual class: inhibitors; 310,000 tested, 5.9% active; P. falciparum luciferase growth in erythrocytes, 48 h
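Here the parasites carry a stable luciferase gene and grow inside erythrocytes in Albumax-based RPMI medium with compound for one erythrocytic cycle. Activity is scored as loss of luminescent signal.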
Shiga toxin inh: Shiga toxin inhibition; Vero cells, Shiga toxin protein synthesis inhibition reporter; inhibition, % at 38.7 µM; 290,000 tested, 9.2% active; AID 2315; in the data active means inhibition mostly above about 28%, no sharp cut-off; inactive means mostly below about 43%
CHX counter: counter-screen hit for Shiga toxin inhibitors, cycloheximide; cell reporter, cycloheximide protein synthesis inhibition counterscreen; max response, %; 300,000 tested, 12% active; AID 2314; in the data active means max response mostly above about 13%, no sharp cut-off; inactive means mostly below about 14%; further: read at 38.3 µM for the half of the compounds with a filed dose
Giardia FBPA inh: Giardia lamblia aldolase inhibition; purified Giardia FBPA; Potency, µM (titrated, usually from 59.6 µM), most hits filed as inhibitors; AID 2451; A8B2U2; 290,000 tested, 0.71% active; further: nearly all actives have a fitted effect of over 55% in size
Target sequence (A8B2U2 whole entry, looked up): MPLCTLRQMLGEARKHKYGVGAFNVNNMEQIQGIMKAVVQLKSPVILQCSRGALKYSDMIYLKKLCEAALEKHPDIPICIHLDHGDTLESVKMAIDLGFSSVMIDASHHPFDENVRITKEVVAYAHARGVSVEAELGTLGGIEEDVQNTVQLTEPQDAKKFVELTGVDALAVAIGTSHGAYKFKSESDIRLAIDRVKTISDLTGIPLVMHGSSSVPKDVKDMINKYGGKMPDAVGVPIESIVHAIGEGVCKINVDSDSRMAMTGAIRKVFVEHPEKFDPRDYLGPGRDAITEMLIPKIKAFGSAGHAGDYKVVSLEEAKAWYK
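40 nM FBPA preincubated 10 min at RT with compound (up to 57.5 uM final), then substrate plus GAPDH/TPI/NAD/arsenate coupling and diaphorase/resazurin added. Fluorescence read after 20 min at RT, 525/598 nm.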
NS1 function inh: influenza NS1 inhibition. Potency, µM (titrated, usually from 46.1 µM). 270,000 tested, 0.4% active; calls by dose curve; further: actives are rising curves; nearly all actives have a fitted effect of over 50% in size
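In this qHTS, NS1 from influenza A is expressed in budding yeast, where it slows growth. Cells are switched from glucose to 2% galactose medium (pH 6.0, -URA), treated with compound, and growth recovery is read at OD600.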
Large screens that a line does not name were inactive. Sampled rows, rich in hits. Any-hit rate of the full collection: about 21%. Unless noted, the call rests on the fitted dose curve; in most records, active means well fitted curve in the direction sought with a large enough effect; inconclusive means small, poorly fitted or top-dose-only effect, or another doubt; inactive means no such curve, though single readings can be large; an effect the other way counts as inactive or inconclusive.

O=C(NCCCN1CCOCC1)c1cccc(S(=O)(=O)Nc2ccccc2Cl)c1	none (no result: Giardia FBPA inh)
CC(=O)N1N=C(c2ccc(C)o2)CC1c1ccc(Br)cc1 (stereo not given)	Shiga toxin inh 87, CHX counter 43
Cc1cccc(C(=O)N2CCCC(c3nc(-c4ccc(C)o4)no3)C2)c1 (stereo not given)	Shiga toxin inh 113, CHX counter 42
CCC(C)(C)C1CCC(=NNC(=O)c2ccoc2C)CC1 (stereo not given)	Shiga toxin inh 69, CHX counter 56, NS1 function inh inconclusive (no result: Pf growth 48h)
COc1ccccc1C(=O)Nc1ccc2c(c1)OCCO2	Pf growth 96h inconclusive, Shiga toxin inh 85, CHX counter 41
Cc1cc(=O)[nH]c(N/N=C/c2c(C)nn(-c3ccc(F)cc3)c2Cl)n1	Pf growth 96h 10.4µM, Pf growth 48h 4.65µM (no result: NS1 function inh)
Cc1csc(=O)n1CC(=O)OCC(=O)c1c(N)n(C)c(=O)n(C)c1=O	none (no result: Shiga toxin inh, CHX counter, Giardia FBPA inh, NS1 function inh)
O=C(N/N=C/C(Br)=C\c1ccccc1)c1cccs1	Pf growth 96h 3.7µM, Pf growth 48h inconclusive, Shiga toxin inh 79, CHX counter 74
COc1ccc(-c2[nH]c3ccccc3c2SCCNC(=O)c2ccccc2)cc1	Pf growth 96h inconclusive
C/C(CC(=O)Nc1ccc(OCc2ccccc2)cc1)=N\NC(=O)C(=O)Nc1cccc(C)c1	Pf growth 96h inconclusive, CHX counter 28.3
Cc1nnc2ccc(-c3ccc(NS(=O)(=O)c4ccc(Cl)s4)cc3)nn12	Pf growth 48h inconclusive (no result: Shiga toxin inh, CHX counter, Giardia FBPA inh, NS1 function inh)
COC(=O)[C@H](Cc1ccccc1)NC(=O)C1(OC(C)=O)CC(OC(C)=O)C(OC(C)=O)C(OC(C)=O)C1 (stereo not given in full)	none
Cc1ccc(NC(=O)CCc2nc3ccccc3c(=O)[nH]2)cc1S(=O)(=O)N1CCOCC1	Pf growth 96h 4.15µM, Pf growth 48h inconclusive (no result: Shiga toxin inh, CHX counter, Giardia FBPA inh, NS1 function inh)
N#C/C(=C\c1ccc[nH]1)C(=O)NCC1CCCO1 (stereo not given)	CHX counter 25.3
Cc1ccc(S(=O)(=O)N(CC(=O)NCc2ccco2)C2CCCCC2)cc1	Pf growth 96h inconclusive, Pf growth 48h inconclusive
Nc1c(C(=O)Nc2cccc(C(=O)O)c2)sc2nc3c(cc12)CCCC3	CHX counter 18
Cc1sc(NC(=O)/C=C/c2ccc3c(c2)OCO3)nc1-c1ccccc1	NS1 function inh inconclusive
CC1(C(=O)NC(=S)N(Cc2ccccc2)c2ccccn2)CC1(Cl)Cl (stereo not given)	Pf growth 96h inconclusive, CHX counter 22
O=C(Nc1ccc(Cl)cc1C(=O)NCc1cccnc1)c1ccc(Cl)cc1Cl	Pf growth 96h 3.29µM, Pf growth 48h 8.28µM
Cc1ccc(-c2nnc(-c3ccc(NC(=O)Cc4cccs4)cc3)o2)cc1	none
O=C(OCC(=O)N1CCc2ccccc21)c1n[nH]c(=O)c2ccccc12	none (no result: Shiga toxin inh, CHX counter, Giardia FBPA inh, NS1 function inh)
OC(CNCCc1ccccc1)COc1ccc(OCC(O)CNCCc2ccccc2)cc1 (stereo not given)	Pf growth 96h 3.7µM, Pf growth 48h 1.65µM
Nc1cccc(-c2cnc3ccccc3n2)c1	Shiga toxin inh 63, CHX counter 64
O=C1CCC(C(=O)Nc2cc(C(F)(F)F)ccc2-n2cncn2)=NN1	Pf growth 96h inconclusive, Pf growth 48h inconclusive
C=CCNC(=S)N1CCC(C(=O)c2ccc(F)cc2)CC1	Giardia FBPA inh inconclusive
BrC(=C\c1ccccc1)/C=N/Nc1nc2ccccc2[nH]1	Pf growth 96h inconclusive, Shiga toxin inh 104.4, CHX counter 75.3, Giardia FBPA inh inconclusive
COc1cccc(NC(=O)Nc2cc(C(=O)NC(C)C)ccc2N2CC3CC(C2)c2cccc(=O)n2C3)c1 (stereo not given)	Pf growth 48h 11.7µM
COc1ccccc1C(=O)NCC(=O)n1nc(C)cc1C	Pf growth 96h 13µM
CC(C)CC(=O)NC(=S)NNC(=O)c1ccc([N+](=O)[O-])cc1	Pf growth 96h inconclusive, Pf growth 48h inconclusive, Giardia FBPA inh inconclusive
CCOC(=O)[C@@H]1[C@H]2COc3cc(OC)ccc3[C@@H]2N2C(=O)N(c3cccc(Cl)c3)C(=O)[C@@]12C	Pf growth 96h inconclusive
Cc1ccc(OCc2nc(-c3ccccn3)no2)c(Br)c1	Pf growth 96h 2.3µM
O=C(Nc1cccc2ncccc12)c1ccc2c(c1)OCCO2	none (no result: Pf growth 96h)
O=C(COc1ccccc1)Nc1ncccn1	none (no result: Pf growth 48h)
COc1ccc(OC[C@@H](CO)OC)cc1	none (no result: Pf growth 96h, Pf growth 48h, Shiga toxin inh, CHX counter, NS1 function inh)
Cn1c(N2CCCC2)nc2c1c(=O)[nH]c(=O)n2C	Pf growth 96h inconclusive, NS1 function inh inconclusive
CCOC(=O)C1(Cc2ccccc2C)CCCN(Cc2ccc(NC(C)=O)cc2)C1 (stereo not given)	Pf growth 96h inconclusive, Pf growth 48h 5.2µM
CCC(c1nnnn1Cc1ccco1)N(Cc1cc2cc(C)cc(C)c2[nH]c1=O)CC1CCCO1 (stereo not given)	Pf growth 48h inconclusive
O=C(Nc1ccccc1)N1CC[C@@]2(CCCN(C(=O)c3cc(C(F)(F)F)cc(C(F)(F)F)c3)C2)C1	none (no result: Pf growth 96h, Pf growth 48h, Shiga toxin inh, CHX counter, NS1 function inh)
CCOC(=O)CN1C(=O)C(C)(C)Oc2ccc(C(=O)Nc3ccccc3OC)cc21	Pf growth 48h inconclusive
N#Cc1ccc(OCC(=O)N2CCN(S(=O)(=O)c3cccc(Cl)c3)CC2)cc1	Pf growth 96h 9.28µM, Pf growth 48h inconclusive (no result: Shiga toxin inh, CHX counter, Giardia FBPA inh, NS1 function inh)
CCc1n[nH]c(=S)n1/N=C/c1ccc(N(C)c2ccccc2)cc1	Pf growth 96h inconclusive, Pf growth 48h 10.4µM (no result: NS1 function inh)
O=C(CSc1nnc(-c2ccccc2)c(-c2ccccc2)n1)Nc1ncc(Cl)cc1Cl	Pf growth 96h inconclusive, Shiga toxin inh 33.8, CHX counter 17.6
C/C=C/Cn1c(N(C)Cc2ccccc2)nc2c1c(=O)[nH]c(=O)n2C	Pf growth 96h 8.3µM, Pf growth 48h inconclusive, NS1 function inh inconclusive
CCc1ccc(-c2nc(CS(=O)CC(=O)NCc3ccco3)c(C)o2)cc1 (stereo not given)	Pf growth 96h inconclusive
CCOC(=O)N1CCC(=NNc2ncc(C(F)(F)F)cc2Cl)CC1	Giardia FBPA inh inconclusive (no result: NS1 function inh)
COc1cc(-c2nnc(SCc3cc(=O)oc4cc(C)ccc34)o2)cc(OC)c1OC	Pf growth 96h inconclusive, Pf growth 48h inconclusive, CHX counter 29
O=C(NCc1ccc[n+](CCCCS(=O)(=O)[O-])c1)c1ccc(OC(F)F)cc1	none (no result: NS1 function inh)
CCOc1ccc(S(=O)(=O)NC2CCCC2)cc1	none (no result: Giardia FBPA inh)
CCc1ccc(-c2c(C)sc(NC(C)=O)c2C(N)=O)cc1	none
CCOC(=O)CC1C(=O)NCCN1C(=O)Nc1ccc(Cl)cc1 (stereo not given)	none
COC(=O)c1cc(S(=O)(=O)NCCCN2CCCC2=O)cn1C	none
O=c1oc2ccccc2cc1-c1csc(NN=C2CCCC2)n1	Pf growth 96h inconclusive, CHX counter 14
O=C1C[C@@H](c2ccc(O)c(O)c2)Oc2c1ccc(O[C@@H]1O[C@H](CO)[C@@H](O)[C@H](O)[C@H]1O)c2O	none (no result: Pf growth 96h, Pf growth 48h, NS1 function inh)
CCCn1c(SC(C)C(=O)NCC2CCCO2)nc2sc(CC)cc2c1=O (stereo not given)	Pf growth 96h inconclusive, Pf growth 48h inconclusive (no result: Giardia FBPA inh)
C=CCc1cccc(/C=N/NC(=O)C(C)Nc2ccc(C)cc2)c1O (stereo not given)	Pf growth 96h 12µM, Pf growth 48h inconclusive
O=C(CN1C(=O)c2ccccc2C1=O)Oc1ccc(F)cc1	none
Cc1ccc(NC(=O)CSc2ncc3ccccn23)cc1	Shiga toxin inh 70, CHX counter 28
CS(=O)(=O)N1CCN(C(=O)COc2ccc3ccccc3c2)CC1	Pf growth 48h 2.1µM
